Bioassay records deposited in PubChem BioAssay by National Center for Advancing Translational Sciences (NCATS).
The list is not random: actives were taken first. Their share in the collection is about 19%.
TDP1 cell noCPT: qHTS for Inhibitors of human tyrosyl-DNA phosphodiesterase 1 (TDP1): qHTS in cells in absence of CPT | DT40 Tdp1-/- hTDP1 cells, no CPT, ATP luminescence, 48 h | 420,000 tested, 15% active | Potency, µM (doses to about 46.2 µM), for inactives: at the highest dose activity change, negative = growth inhibition, usual class: inhibitors; also: potency is read from the fitted curve at half-maximal effect; nearly all actives have a fitted effect of over 55% in size
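Growth kinetics read by CellTiter-Glo luminescence after ≥48 hr at 37 °C. Cells: DT40 Tdp1-/- stably carrying human TDP1, 400 per well, compound exposure in the absence of CPT (DMSO vehicle).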
DT40 TDP1 CPT: DT40-hTDP1 cell growth loss with CPT; 420,000 tested, 12% active; chicken DT40 Tdp1-/-;hTDP1 cells + 20 nM CPT, ATP luminescence, 48 h; Potency, µM (series often up to 46.2 µM), without a hit: at the highest dose activity change, negative = growth inhibition, most hits filed as inhibitors; AID 686979; also: potency is read from the fitted curve at half-maximal effect; nearly all actives have a fitted effect of over 55% in size
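Chicken DT40 Tdp1-/- cells complemented with human TDP1, 400 cells/well, exposed to compounds plus 20 nM camptothecin for at least 48 h at 37 C; viability read as ATP content by CellTiter-Glo luminescence.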
IL-1B inflam inh: blocks inflammasome-driven IL-1 beta release | THP-1 LPS/ATP IL-1B secretion, AlphaLISA, 16 h; stronger effect = lower value | activity change, % at 57.5 µM | 360,000 tested, 4.7% active | AID 743279; in the data active = activity change below about -50%; inconclusive = mostly about -30% to -49%
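Secreted IL-1B measured by AlphaLISA bead assay after 16 h compound exposure of THP-1 cells; compounds (final up to 57.5 uM) added 1 h before LPS (250 ng/mL) and ATP (1.25 mM) stimulation; lower signal means less secretion.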
HT1080 IDH1KD tx: HT-1080 IDH1 knockdown cell toxicity (counter line). Potency, µM (doses to about 46.1 µM), without a hit: top-dose activity, negative = toxicity, usual class: cytotoxic. AID 686971. HT-1080 IDH1 knockdown viability, ATP luminescence, 48 h. 360,000 tested, 2% active;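 also: potency is read from the fitted curve at half-maximal effect; 0% = DMSO wells and -100% = cell-free medium wells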
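Luminescent ATP read-out (CellTiter-Glo, 10 min at room temperature) after 48 h compound exposure at 37 °C gave viability of IDH1-knockdown HT-1080 cells. Activity was normalised to DMSO and cell-free wells, then fitted as concentration-response curves.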
HT1080-NT tox: kills 2HG-producing HT-1080-NT fibrosarcoma cells | Potency, µM (highest dose often 46.1 µM), without a hit: at the highest dose activity, negative = less viability, usual class: cytotoxic | HT-1080-NT fibrosarcoma viability, CellTiter-Glo ATP luminescence, 48 h | 360,000 tested, 1.6% active | AID 686970;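 also: NT is the 2HG producing partner of a matched IDH1 knockdown line; potency is read from the fitted curve at half-maximal effect; 0% = DMSO-treated cells and -100% = media-only wells without cells; nearly all actives have a fitted effect of over 55% in size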
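750 cells/well, RPMI + 5% FBS; 2 h settle, compound pin-transfer, 48 h at 37 degrees C. CellTiter-Glo 10 min RT, luminescence. Normalized to DMSO and media-only wells.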
Active calls of the source: *; ! = not confirmed by another sample; [ ] = remark or other dose. Unless noted, calls follow the shape of the dose curve; as a rule, active = well fitted curve in the direction sought with a large enough effect; inconclusive = small, poorly fitted or top-dose-only effect, or another doubt; inactive = no such curve, though single readings can be large; an effect the other way counts as inactive or inconclusive. Unless noted, % is scaled to controls: 0 for no effect and ±100 for the full control effect.

Results for CCOC(=O)c1cnc(-n2nc(C)cc2C)nc1NC ?
TDP1 cell noCPT: inconclusive; DT40 TDP1 CPT: inconclusive; IL-1B inflam inh: -14; HT1080 IDH1KD tx: inconclusive; HT1080-NT tox: 7.1µM*

Results for Cc1ccc(-n2nc3c(=O)n(CC(=O)NCCCc4ccccc4)nc(C)c3c2C)cc1 ?
TDP1 cell noCPT: 23µM*; DT40 TDP1 CPT: inconclusive; IL-1B inflam inh: 4; HT1080 IDH1KD tx: inconclusive; HT1080-NT tox: -2%

What do the screens show for `CC(C)=CC1C(CO)C1(C)C` (centres undefined)?
TDP1 cell noCPT: 9%; DT40 TDP1 CPT: 4%

How did COC(=O)c1ccc(C(=O)OC)c(NC(=O)c2c(-c3ccccc3)noc2C)c1 do in these assays?
TDP1 cell noCPT: 6.5µM*; DT40 TDP1 CPT: 6.5µM*

How did CCOC(=O)Nc1ccc2c(CN3CCN(S(=O)(=O)c4ccc(C(C)C)cc4)CC3)cc(=O)oc2c1 do in these assays?
TDP1 cell noCPT: 0%; DT40 TDP1 CPT: -28%; IL-1B inflam inh: 0; HT1080 IDH1KD tx: -10%; HT1080-NT tox: -7%[9.24 µM]

How did COc1ccc(N(CC(=O)NCCc2ccc(OC)c(OC)c2)S(=O)(=O)c2ccc(OC)c(OC)c2)cc1 do in these assays?
TDP1 cell noCPT: inconclusive; DT40 TDP1 CPT: inconclusive; IL-1B inflam inh: -7; HT1080 IDH1KD tx: -8%; HT1080-NT tox: 14%

Results for CSCCC(NS(=O)(=O)c1cccs1)C(=O)Nc1ccc(C)c(Cl)c1 (centres undefined) ?
TDP1 cell noCPT: -29%; DT40 TDP1 CPT: -3%

What do the screens show for `O=[N+]([O-])c1ccc(Oc2ccc(Oc3ccc(C(F)(F)F)cn3)cc2)nc1`?
TDP1 cell noCPT: 26µM*; DT40 TDP1 CPT: inconclusive; IL-1B inflam inh: inconclusive; HT1080 IDH1KD tx: -5%; HT1080-NT tox: -1%

What do the screens show for `CCCCNC(=O)COc1ccccc1[N+](=O)[O-]`?
TDP1 cell noCPT: 2%; DT40 TDP1 CPT: -5%; IL-1B inflam inh: -10; HT1080 IDH1KD tx: -5%; HT1080-NT tox: -1%

How did CN1CCN(/N=C/c2cccc(Cl)c2Cl)CC1 do in these assays?
TDP1 cell noCPT: -2%; DT40 TDP1 CPT: -6%; IL-1B inflam inh: 3; HT1080 IDH1KD tx: 9%; HT1080-NT tox: 0%

What do the screens show for `CC(CN1CCN(CCOCCO)CC1)CN1c2ccccc2Sc2ccc(Cl)cc21` (centres undefined)?
TDP1 cell noCPT: inconclusive; DT40 TDP1 CPT: inconclusive; IL-1B inflam inh: -26; HT1080 IDH1KD tx: inconclusive; HT1080-NT tox: 23µM*

What do the screens show for `COc1cccc(NC(=O)CC(=O)c2ccc([N+](=O)[O-])cc2)c1`?
TDP1 cell noCPT: inconclusive; DT40 TDP1 CPT: inconclusive; IL-1B inflam inh: -20; HT1080 IDH1KD tx: -2%; HT1080-NT tox: -6%

Results for CCCN(C(=O)c1ccc(N(C)S(=O)(=O)c2ccc(C)cc2)cc1)C1CCS(=O)(=O)C1 (centres undefined) ?
TDP1 cell noCPT: inconclusive; DT40 TDP1 CPT: inconclusive; IL-1B inflam inh: -4; HT1080 IDH1KD tx: 13%; HT1080-NT tox: 7%

Results for COC(=O)C1=CN(c2ccc(Oc3ccccc3)cc2)C(N)=C(C#N)C1c1ccccc1 (centres undefined) ?
TDP1 cell noCPT: 15µM*; DT40 TDP1 CPT: inconclusive; IL-1B inflam inh: -1; HT1080 IDH1KD tx: -23%; HT1080-NT tox: -22%

What do the screens show for `CC(C)C(C(=O)NCC1CCCO1)N(Cc1ccccc1)C(=O)CNS(=O)(=O)c1ccccc1` (centres undefined)?
TDP1 cell noCPT: 1%; DT40 TDP1 CPT: 6%; IL-1B inflam inh: -15; HT1080 IDH1KD tx: 15%; HT1080-NT tox: 13%

Results for Oc1[nH]c2ccccc2c1N=Nc1cccc(Cl)c1 ?
TDP1 cell noCPT: 0%; DT40 TDP1 CPT: 2%; IL-1B inflam inh: 30; HT1080 IDH1KD tx: 4%; HT1080-NT tox: 1%

Results for COc1ccccc1C(=O)Nc1c(C(=O)N2CCN(c3ccc(F)cc3)CC2)oc2ccccc12 ?
TDP1 cell noCPT: -10%; DT40 TDP1 CPT: -17%

How did COc1ccc(C(C)=O)cc1Cn1nnc(-c2ccccc2Br)n1 do in these assays?
TDP1 cell noCPT: -2%; DT40 TDP1 CPT: -21%; IL-1B inflam inh: 30; HT1080 IDH1KD tx: -1%; HT1080-NT tox: -5%

How did CCCCOc1ccc(C(=O)N2CCN(c3ncccn3)CC2)cc1 do in these assays?
TDP1 cell noCPT: -21%; DT40 TDP1 CPT: -16%; IL-1B inflam inh: inconclusive; HT1080 IDH1KD tx: -1%; HT1080-NT tox: 3%

How did Cc1ccc(-n2cc3c(-c4cccc(Br)c4)nnc(C)c3n2)cc1 do in these assays?
TDP1 cell noCPT: inconclusive; DT40 TDP1 CPT: 26µM*; IL-1B inflam inh: -23; HT1080 IDH1KD tx: -2%; HT1080-NT tox: 2%

How did CC1(C)CC(NC(=O)c2ccccc2F)CC(C)(C)N1 do in these assays?
TDP1 cell noCPT: -2%; DT40 TDP1 CPT: 7%; IL-1B inflam inh: 4; HT1080 IDH1KD tx: 2%; HT1080-NT tox: 1%

What do the screens show for `CC(=O)[C@H]1CC[C@H]2[C@@H]3C=CC4=CC(=O)CC[C@@]4(C)[C@@H]3CC[C@]12C`?
TDP1 cell noCPT: 13µM*; DT40 TDP1 CPT: 15µM*!; IL-1B inflam inh: 3; HT1080 IDH1KD tx: 3%; HT1080-NT tox: 18%

Results for COc1cc2cc(C(c3nnnn3C3CCCC3)N3CCc4ccccc43)c(=O)[nH]c2cc1OC (centres undefined) ?
TDP1 cell noCPT: inconclusive; DT40 TDP1 CPT: inconclusive; IL-1B inflam inh: 17; HT1080 IDH1KD tx: -19%; HT1080-NT tox: -26%

How did COc1ccc(-c2nc(-c3ccc4c(c3)OCO4)[nH]c2-c2ccc(OC)cc2)cc1 do in these assays?
TDP1 cell noCPT: inconclusive; DT40 TDP1 CPT: inconclusive; IL-1B inflam inh: inconclusive; HT1080 IDH1KD tx: inconclusive; HT1080-NT tox: 18µM*

What do the screens show for `CCOc1cc(C2NN=C(c3ccc(C)cc3)S2)ccc1O` (centres undefined)?
TDP1 cell noCPT: 5.2µM*; DT40 TDP1 CPT: 6.5µM*; IL-1B inflam inh: -5; HT1080 IDH1KD tx: 11%; HT1080-NT tox: -4%

Results for Cc1ccc2cc(CCNC(=O)c3cccc([N+](=O)[O-])c3)c(=O)[nH]c2c1C ?
TDP1 cell noCPT: 16µM*; DT40 TDP1 CPT: 23µM*; IL-1B inflam inh: 0; HT1080 IDH1KD tx: 18%; HT1080-NT tox: 18%

Results for CCN1CCN(CCCOc2ccccc2-c2ccccc2)CC1 ?
TDP1 cell noCPT: inconclusive; DT40 TDP1 CPT: inconclusive; IL-1B inflam inh: -5; HT1080 IDH1KD tx: -17%; HT1080-NT tox: -19%

How did CCOC(=O)N1CCN(C(=O)c2ccc3c(c2)N(Cc2cccc(Cl)c2)C(=O)c2ccccc2S3=O)CC1 (centres undefined) do in these assays?
TDP1 cell noCPT: 26µM*; DT40 TDP1 CPT: 16µM*; IL-1B inflam inh: -23; HT1080 IDH1KD tx: -23%; HT1080-NT tox: -8%
